In the library only some 4.7% were active in any assay of this set; here they are far more common.
PfHsp90 yeast 2: growth inhibition of PfHsp90-expressing yeast, primary screen, antimalarial PfHsp90 inhibitor project, S. cerevisiae, BacTiter-Glo luminescence, single point, set 2. BacTiter-Glo ATP, 48 h; yeast lacking PDR1 and PDR3 efflux regulators. inhibition, % at 9.4 µM. 0.32% of 310,000 active;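 active = every replicate shows inhibition above about 80%, whatever the replicate mean, limit read from the data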
tim10-1 inh: growth inhibitors of tim10-1 mutant yeast, primary screen, luminescence, uHTS; S. cerevisiae tim10-1 ts strain growth, BacTiter-Glo, 24 h; inhibition, % at 20 µM; 2.2% of 330,000 active; AID 463190, 2010;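 active = inhibition of at least 40%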;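 also: mutant grown at 25 °C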
ATG4B inh: ATG4B protease inhibitors, primary screen, biochemical, fluorescence, uHTS; ATG4B cleavage of LC3-PLA2, NBD-HPC fluorescence, 1 h; inhibition, % at 8.33 µM; 0.51% of 340,000 active; AID 504462, 2011; in the data active = inhibition above about 40%
Target sequence (Q9Y4P1 whole entry, looked up): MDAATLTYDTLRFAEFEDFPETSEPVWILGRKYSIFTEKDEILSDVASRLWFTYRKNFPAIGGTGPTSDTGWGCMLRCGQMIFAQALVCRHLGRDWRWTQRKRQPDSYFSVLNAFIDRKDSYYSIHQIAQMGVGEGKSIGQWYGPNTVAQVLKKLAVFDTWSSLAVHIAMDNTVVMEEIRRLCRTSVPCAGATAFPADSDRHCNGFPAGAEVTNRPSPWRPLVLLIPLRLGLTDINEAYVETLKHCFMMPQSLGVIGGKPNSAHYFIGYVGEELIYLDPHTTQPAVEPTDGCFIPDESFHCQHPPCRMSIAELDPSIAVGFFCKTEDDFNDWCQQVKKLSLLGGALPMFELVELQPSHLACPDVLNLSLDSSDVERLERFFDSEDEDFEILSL
tim23-1 inh: growth inhibitors of tim23-1 mutant yeast, primary screen, luminescence, uHTS. S. cerevisiae tim23-1 growth, BacTiter-Glo luminescence, 24 h. inhibition, % at 20 µM. 1.3% of 330,000 active. AID 463212, 2010;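 active = growth inhibition of the mutant yeast at or above 50%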;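 also: temperature-sensitive mutant grown at 25 °C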
SKKanGAS inh: S. pyogenes SKKanGAS growth inhibitors in kanamycin, primary screen, streptokinase expression inhibitor project, SKKanGAS strain, BacTiter-Glo luminescence | 6 h | inhibition, % at 7.5 µM | 1.3% of 300,000 active;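 active = mean replicate score, as percent of positive control median, at least 50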;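 also: strain carries kanamycin resistance gene driven by streptokinase promoter and grows in 40 µg/ml kanamycin; loss of luminescence reflects streptokinase promoter inhibition or plain growth inhibition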
TIM10 inh: growth inhibitors of isogenic TIM10 control yeast, primary screen, counter-screen for tim10-1 yeast inhibitor project, luminescence, uHTS; S. cerevisiae TIM10 strain growth, BacTiter-Glo luminescence, 24 h; inhibition, % at 10 µM; 1.4% of 330,000 active; AID 463195, 2010;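 active = inhibition of 40% or more at the single tested concentration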;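 also: wild-type TIM10 isogenic control strain grown at permissive 25 °C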
tim10-1 conf: growth inhibitors of tim10-1 mutant yeast, confirmation, single concentration, luminescence, S. cerevisiae; shares compounds with tim10-1 inh; S. cerevisiae tim10-1 ts strain growth, BacTiter-Glo, 24 h; inhibition, % at 20 µM; 56% of 7,400 active; AID 463213, 2010;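 active = inhibition of yeast growth at or above a set limit in either of two repeat tests at 20 µM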;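 also: tim10-1 mutant grown at permissive 25 °C to find synthetic lethal compounds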
TIM10 conf: growth inhibitors of wild-type TIM10 yeast, confirmation, counter-screen for tim10-1 synthetic lethality project, single concentration, luminescence, S. cerevisiae | shares compounds with TIM10 inh | S. cerevisiae tim10 strain growth, BacTiter-Glo luminescence, 24 h | inhibition, % at 10 µM | 63% of 4,600 active;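 active = inhibition of yeast growth at or above a set limit in either of two replicates at 10 µM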; also: this counterscreen used the strain with wild-type TIM10
Numbers stand for hits; i = inactive; nt = no result given.

SMILES | PfHsp90 yeast 2 | tim10-1 inh | ATG4B inh | tim23-1 inh | SKKanGAS inh | TIM10 inh | tim10-1 conf | TIM10 conf
Cc1ccc(Oc2nnc(-c3ccccc3)c3ccccc23)cc1 | i | 51 | i | i | i | 41 | 41 | 50
CCOC(=O)c1c(N2C(=O)C=CC2=O)sc(C)c1C | 154 | 47 | i | i | i | 77 | 44 | 72
Cc1cc(Br)ccc1NC(=O)CN1C(=O)C2C3CC(c4ccccc4)C(C3)C2C1=O (stereo not given) | i | 40.6 | i | i | i | 55.7 | 33.9 | 32.3
COc1ccc2c(c1)S/C(=C\C(=O)c1ccncc1)N2C | i | 53.7 | i | i | i | 81.5 | 73.3 | 85.3
Cc1ccc(CSC2=Nc3ccccc3C3=NC(=O)CN23)cc1 | i | i | i | i | i | i | nt | nt
N/C(Cc1ccc([N+](=O)[O-])cc1)=N\OC(=O)C(c1ccccc1)c1ccccc1 | i | 71.9 | i | i | i | 50.4 | 72.8 | 62.8
O=C(CCl)Nc1cccc(Oc2cnccn2)c1 | i | i | i | i | i | i | nt | nt
CCCc1cc(C(=O)N2CCN(C(c3ccccc3)c3ccccc3)CC2)no1 | i | i | i | i | i | i | nt | nt
Cc1ccc(O)c(-c2cc3ccccc3[nH]2)c1 | i | 52.7 | i | i | i | 45.9 | 39.9 | 46.6
CSc1nsc(/C=C/Nc2ccc(F)cc2)c1C#N | i | i | i | i | nt | i | nt | nt
CCOC(=O)C1Nc2c(F)cc(C)cc2C2c3ccccc3CC12 (stereo not given) | i | 49 | i | i | i | 46 | 55 | 59
COC(=O)c1cc(=O)n(Cc2cccs2)c(=Nc2ccc(F)cc2)s1 | i | i | i | i | i | i | nt | nt
CC1CCc2ccc(F)cc2N1S(=O)(=O)c1cccs1 (stereo not given) | i | i | i | i | i | i | nt | nt
Fc1ccc(N2CCN(c3nc(CN4CCOCC4)nc4scc(-c5ccccc5)c34)CC2)cc1 | i | 55 | i | i | i | 40 | 34 | 34
Cc1ccc(Sc2ccc(CN3CCCC3)cc2[N+](=O)[O-])cc1 | i | i | i | i | i | i | nt | nt
COC(=O)Nc1ccc(S(=O)(=O)N2CCC(Cc3ccccc3)CC2)cc1 | i | 45 | i | i | i | 45 | 40 | i
COc1ccc(NC(=S)NCc2cccs2)cc1 | i | i | i | i | i | i | nt | nt
CCc1cccc2c(C(=O)COC(=O)[C@@H]3CC(O)CN3S(=O)(=O)c3ccccc3[N+](=O)[O-])c[nH]c12 (stereo not given in full) | i | i | i | i | nt | i | nt | nt
c1cc(C2CCCCC2)ccc1Oc1nc(N2CCOCC2)nc(N2CCOCC2)n1 | i | 43.7 | i | i | i | 52.4 | i | 32.6
COc1c2c(cc(O)c1C(C)=O)OC(C)(C)C=C2 | i | nt | i | nt | nt | nt | nt | nt
COc1cccc(-c2nnc3sc(-c4ccco4)nn23)c1 | nt | i | i | i | i | i | nt | nt
CCOC(=O)c1ccc(NS(=O)(=O)c2ccc(SC)cc2)cc1 | i | 41 | i | i | i | 40 | 38 | i
S=C(NCc1ccncc1)Nc1cccc(Cl)c1 | i | i | i | i | i | i | nt | nt
CN(C)CCCN(C(=O)c1ccc2ccccc2c1)c1nc2cc3c(cc2s1)OCO3 | i | 50.3 | i | i | i | 46.1 | 42.5 | 35.0
CCOC(=O)Nc1nnc(-c2ccccc2OC)s1 | i | i | i | i | i | i | nt | nt
SMILES | PfHsp90 yeast 2 | tim10-1 inh | ATG4B inh | tim23-1 inh | SKKanGAS inh | TIM10 inh | tim10-1 conf | TIM10 conf
CC(C)C[C@@H](CSc1ccc(Br)cc1)N1CCN(C)CCC1=O | nt | i | i | i | i | i | nt | nt
COc1ccc(/C=N/NC(=O)c2ccoc2C)cc1COc1c(C)cccc1C | i | 41 | i | i | i | 42 | 30 | i
Cc1cc(C)c2c(C)[nH]nc2n1 | nt | i | i | i | i | i | nt | nt
O=C(Nc1cccc2ccccc12)c1nn(C23CC4CC(CC(C4)C2)C3)cc1[N+](=O)[O-] | i | 40 | i | i | i | 41 | 32 | i
COc1ccc(C(=O)OCC(=O)c2ccc(CNC(C)=O)s2)cc1 | i | i | i | i | nt | i | nt | nt
CN(C)S(=O)(=O)Oc1cccc(C(=O)Nc2cccc(Cl)c2)c1 | nt | 55 | i | i | i | 77 | 46 | 72
Cc1ccc(S(=O)(=O)N2CCCCC2)cc1C(=O)N(C)CCOc1ccccc1 | i | i | i | i | i | i | nt | nt
S=c1nc(-c2ccccc2)n(-c2ccccc2)[nH]1 | i | i | i | i | i | i | nt | nt
CCOC(=O)C1CCCN(C(=O)c2ccc3[nH]c4c(c3c2)CC(C)CC4)C1 (stereo not given) | i | i | i | i | nt | 73.1 | nt | i
O=c1[nH][nH]c(-c2ccccc2O)c1C(C[N+](=O)[O-])c1ccc(Cl)cc1Cl (stereo not given) | i | 55.2 | i | i | i | 42.2 | 30.1 | i
C=CCc1cccc(/C=N/NC(=O)c2ccccc2OC)c1O | i | 49 | i | i | i | 57 | 31 | 38
Cc1ccc(CC(=O)O/N=C(\N)Cc2ccc([N+](=O)[O-])cc2)cc1 | i | 73.2 | i | i | i | 60.0 | 77.3 | 62.7
C=CCC1C=CCC(CC=C)N1C(=O)c1ccccc1[N+](=O)[O-] (stereo not given) | i | i | i | i | i | i | nt | nt
COc1ccc(C)cc1S(=O)(=O)N1CCN(C(=O)c2ncoc2-c2ccccc2C)CC1 | i | i | i | i | i | i | nt | nt
O=C(Nc1cccc(C(F)(F)F)c1)c1cccnc1NCCc1ccccc1 | i | 44.3 | i | i | i | 43.3 | 29.7 | i
CCn1c2ccccc2c2nnc(SCC(N)=O)nc21 | i | i | i | i | i | i | nt | nt
